This passage reports outcome and AC50 results from PubChem BioAssay (EPA / NIEHS).

Calls of active or inactive are those of the source. Rule for the calls: active = hit-call score of the fitted dose curve at least 0.9, where 1 is the maximum; inactive = score below 0.9.

Read-out in assay [1]: Urokinase-type plasminogen activator receptor (uPAR), PLAUR (gene 5329)
Put plainly: BSK_4H_uPAR: BioMAP Diversity Plus: 4H Assay for Urokinase-type plasminogen activator receptor (uPAR) Biomarker Activity (AID 2283030). The note with it: primary human endothelial cells (HUVEC); actives raise or lower the signal. An outline of the steps:
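Primary human umbilical vein endothelial cells were exposed to chemical for 24 h before cell-surface uPAR was quantified by ELISA. Activity was fitted bidirectionally against the DMSO negative control baseline.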

Read-out in assay [2]: Vascular endothelial growth factor receptor 2 (Homo sapiens) (UniProt P35968)
As to the kind of experiment: BSK_4H_VEGFRII: BioMAP Diversity Plus: 4H Assay for Vascular endothelial growth factor receptor 2 (VEGFR2) Biomarker Activity (AID 2283031).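 For AC50: cell-surface VEGFR2 protein level quantified by ELISA.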 The note with it: primary human endothelial cells (HUVEC); actives raise or lower the signal. An outline of the steps: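 Primary human umbilical vein endothelial cells in the BioMAP 4H system were dosed with test chemical, and 24 h later VEGFRII was measured by ELISA. Activity was fitted bidirectionally against DMSO as negative control and baseline.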

Read-out in assay [3]: Human Leukocyte Antigen - DR isotype (HLADR), HLA-DRA (gene 3122)
As to the kind of experiment: BSK_BE3C_HLADR: BioMAP Diversity Plus: BE3C Assay for Human Leukocyte Antigen - DR isotype (HLADR) Biomarker Activity (AID 2283032). The conditions noted are these: primary human bronchial epithelial cells; actives raise or lower the signal. An outline of the steps:
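Chemicals are dosed onto BE3C bronchial epithelial cultures of human origin and left 24 h. HLA-DR is then measured by ELISA, and the endpoint is fitted in both directions using DMSO as the activity baseline.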

Read-out in assay [4]: Vascular cell adhesion molecule 1 (VCAM1), VCAM1 (gene 7412)
As to the kind of experiment: BSK_4H_VCAM1: BioMAP Diversity Plus: 4H Assay for Vascular cell adhesion molecule 1 (VCAM1) Biomarker Activity (AID 2283033).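 For outcome: cell-surface VCAM-1 protein measured by ELISA.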 The conditions noted are these: primary human endothelial cells (HUVEC); actives raise or lower the signal. An outline of the steps:
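Chemicals are added to primary human umbilical vein endothelial cells. After 24 h, VCAM-1 levels are measured by ELISA. Values come from bidirectional fitting referenced to DMSO.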

Read-out in assay [5]: Interferon-gamma inducible Protein 10 (IP10), CXCL10 (gene 3627)
Put plainly: BSK_BE3C_IP10: BioMAP Diversity Plus: BE3C Assay for Interferon-gamma inducible Protein 10 (IP10) Biomarker Activity (AID 2283034). The conditions noted are these: primary human bronchial epithelial cells; actives raise or lower the signal. The essentials:
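IP-10 quantified by ELISA serves as the endpoint. Cells: primary human bronchial epithelium, read 24 h after compound addition. Activity is derived by bidirectional fitting with DMSO as negative control.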

Read-out in assay [6]: Plasminogen activator inhibitor-1 (PAI1), SERPINE1 (gene 5054)
Put plainly: BSK_BE3C_PAI1: BioMAP Diversity Plus: BE3C Assay for Plasminogen activator inhibitor-1 (PAI1) Biomarker Activity (AID 2283037). The conditions noted are these: primary human bronchial epithelial cells; actives raise or lower the signal. The essentials:
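Values derive from bidirectional fitting against DMSO baseline of PAI-1 levels, measured by ELISA in human bronchial epithelial cells 24 h after compound addition.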

Read-out in assay [7]: urokinase plasminogen activator (uPA), PLAU (gene 5328)
As to the kind of experiment: BSK_BE3C_uPA: BioMAP Diversity Plus: BE3C Assay for urokinase plasminogen activator (uPA) Biomarker Activity (AID 2283038).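 For outcome: uPA protein level quantified by ELISA in cell cultures; uPA read one day after compound addition.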 The conditions noted are these: primary human bronchial epithelial cells; actives raise or lower the signal. The essentials: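 Human primary bronchial epithelial cells were exposed to chemical for 24 h, then uPA levels were measured by ELISA. Responses were fitted bidirectionally against DMSO as negative control and baseline. Parallel SRB staining of total protein gauged overt cytotoxicity.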

Read-out in assay [8]: Interleukin-6 (IL6), IL6 (gene 3569)
Put plainly: BSK_CASM3C_IL6: BioMAP Diversity Plus: CASM3C Assay for Interleukin-6 (IL6) Biomarker Activity for (AID 2283040). The note with it: primary human coronary artery smooth muscle cells; actives raise or lower the signal.

Read-out in assay [9]: Tissue plasminogen activator (tPA), PLAT (gene 5327)
Put plainly: BSK_BE3C_tPA: BioMAP Diversity Plus: BE3C Assay for Tissue plasminogen activator (tPA) Biomarker Activity (AID 2283041).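 For outcome: tPA level quantified by ELISA one day after compound addition.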 The conditions noted are these: primary human bronchial epithelial cells; actives raise or lower the signal. The essentials:
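Gain- or loss-of-signal in tPA, measured by ELISA, derived by bidirectional fitting against DMSO. Cells: human primary bronchial epithelial; read at 24 h after chemical dosing.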

Read-out in assay [10]: Interleukin-8 (IL8), CXCL8 (gene 3576)
As to the kind of experiment: BSK_CASM3C_IL8: BioMAP Diversity Plus: CASM3C Assay for Interleukin-8 (IL8) Biomarker Activity (AID 2283042).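 Note: IL-8 protein level quantified by ELISA.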 The conditions noted are these: primary human coronary artery smooth muscle cells; actives raise or lower the signal.

Read-out in assay [11]: Human Leukocyte Antigen - DR isotype (HLADR), HLA-DRA (gene 3122)
Put plainly: BSK_CASM3C_HLADR: BioMAP Diversity Plus: CASM3C Assay for Human Leukocyte Antigen - DR isotype (HLADR) Biomarker Activity (AID 2283043).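 Note: cell-surface HLA-DR protein level quantified by ELISA.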 The note with it: primary human coronary artery smooth muscle cells; actives raise or lower the signal.

Read-out in assay [12]: Monocyte Chemoattractant Protein-1 (MCP1), CCL2 (gene 6347)
Put plainly: BSK_CASM3C_MCP1: BioMAP Diversity Plus: CASM3C Assay for Monocyte Chemoattractant Protein-1 (MCP1) Biomarker Activity (AID 2283046).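 Note: MCP-1 level quantified by ELISA 24 h after dosing.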 The conditions noted are these: primary human coronary artery smooth muscle cells; actives raise or lower the signal.

A short description of assay [13]: BSK_CASM3C_Proliferation: Cell Proliferation Assessment in the BioMAP Diversity Plus: CASM3C Assay (AID 2283047).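 Note: sulforhodamine B total protein stain as relative cell number at 560 nm; sub-confluent cells exposed 48 h before staining; fitted both ways against DMSO so gain or loss of cell number.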 The note with it: primary human coronary artery smooth muscle cells.
Read-out in assay [14]: Monokine induced gamma interferon (MIG), CXCL9 (gene 4283)
As to the kind of experiment: BSK_CASM3C_MIG: BioMAP Diversity Plus: CASM3C Assay for Monokine induced gamma interferon (MIG) Biomarker Activity (AID 2283048). The note with it: primary human coronary artery smooth muscle cells; actives raise or lower the signal.

Read-out in assay [15]: Thrombomodulin, THBD (gene 7056)
Put plainly: BSK_CASM3C_Thrombomodulin: BioMAP Diversity Plus: CASM3C Assay for Thrombomodulin Biomarker Activity (AID 2283051).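 Note: thrombomodulin protein level measured by ELISA 24 h after dosing.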 The conditions noted are these: primary human coronary artery smooth muscle cells; actives raise or lower the signal.

Read-out in assay [16]: Tissue Factor, F3 (gene 2152)
Put plainly: BSK_CASM3C_TissueFactor: BioMAP Diversity Plus: CASM3C Assay for Tissue Factor Biomarker Activity (AID 2283052).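 Note: cell surface tissue factor protein level read by ELISA.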 The note with it: primary human coronary artery smooth muscle cells; actives raise or lower the signal.

Read-out in assay [17]: Urokinase-type plasminogen activator receptor (uPAR), PLAUR (gene 5329)
Put plainly: BSK_CASM3C_uPAR: BioMAP Diversity Plus: CASM3C Assay for Urokinase-type plasminogen activator receptor (uPAR) Biomarker Activity (AID 2283054).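 Note: cell-surface uPAR protein level quantified by ELISA.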 The note with it: primary human coronary artery smooth muscle cells; actives raise or lower the signal.

Read-out in assay [18]: Collagen III, COL3A1 (gene 1281)
Put plainly: BSK_hDFCGF_CollagenIII: BioMAP Diversity Plus: hDFCGF Assay for Collagen III Biomarker Activity (AID 2283056). The note with it: primary human foreskin fibroblasts; actives raise or lower the signal. An outline of the steps: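 Human foreskin primary fibroblasts were exposed to test chemicals for 24 h, after which collagen III was quantified by ELISA. Activity was fitted bidirectionally against DMSO as negative control and baseline.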

Read-out in assay [19]: Epidermal growth factor receptor (EGFR), EGFR (gene 1956)
Put plainly: BSK_hDFCGF_EGFR: BioMAP Diversity Plus: hDFCGF Assay for Epidermal growth factor receptor (EGFR) Biomarker Activity (AID 2283057). The conditions noted are these: primary human foreskin fibroblasts; actives raise or lower the signal. An outline of the steps: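 Dosing human primary skin fibroblasts, then measuring surface EGFR by ELISA at 24 h, gives the endpoint; gains and losses relative to DMSO were fitted in both directions.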

Read-out in assay [20]: Interleukin-8 (IL8), CXCL8 (gene 3576)
Put plainly: BSK_hDFCGF_IL8: BioMAP Diversity Plus: hDFCGF Assay for Interleukin-8 (IL8) Biomarker Activity (AID 2283058). The conditions noted are these: primary human foreskin fibroblasts; actives raise or lower the signal. The essentials:
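hDFCGF human dermal fibroblasts; 24 h chemical exposure; IL-8 by ELISA; bidirectional curve fit vs DMSO baseline; gain or loss of signal scored.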

Take `CN(C)c1ccc(C(c2ccccc2)c2ccc(N(C)C)cc2)cc1`: the result in assay [1], in assay [3], in assay [7], in assay [10], in assay [11] and in assay [12] was inactive. Also, the outcome in [14], in [17], in [19] and in [20] was inactive. Besides, the AC50 is 5.36 µM (active) in [2]; 20 µM (active) in assay [4]; 10.7 µM (active) in assay [5]; 10.9 µM (active) in assay [6]; 9.64 µM (active) in [8]; 6.47 µM (active) in assay [9]. Also, the AC50 was 9.42 µM (active) in assay [13], 1.26 µM (active) in assay [15], 7.33 µM (active) in [16] and 10.7 µM (active) in [18].

With `Cc1cccnc1`, the result in [1], in assay [2], in assay [3], in assay [4], in assay [5] and in assay [6] was inactive. For the same compound, the outcome in [7], in assay [8], in assay [9], in [10], in assay [11] and in [12] was inactive. For the same compound, the result in assay [13], in assay [14], in [15], in [16], in [17] and in assay [18] was inactive. Also, the result in [19] and in assay [20] was inactive.

`Cc1cc(-n2nc3ccc(Cl)cc3n2)c(O)c(C(C)(C)C)c1`: the AC50 in assay [1] is 1.37 µM (active). Moreover, the result in assay [2], in assay [3], in assay [4], in [5], in assay [6] and in assay [7] was inactive. Also, the result in assay [8], in assay [9], in assay [10], in assay [11], in assay [12] and in assay [13] was inactive. Moreover, the result in assay [14], in assay [15], in [16], in assay [17], in assay [18] and in [19] was inactive. Moreover, the result in [20] was inactive.

`CCCCCCCCCCC1CO1` (stereo not given): the AC50 in [1] was 30.1 µM (active); in assay [2], 34.7 µM (active); in assay [3], 31.2 µM (active); in assay [4], 33.8 µM (active); in assay [5] it was 30.6 µM (active); in assay [12], 6.3 µM (active). Further, the AC50 in [16] was 30.2 µM (active); in [17], 34.3 µM (active); in assay [18] it was 20 µM (active); in assay [20], 28.5 µM (active). Besides, the result in [6], in [7], in [8], in [9], in assay [10] and in assay [11] was inactive. In addition, the outcome in [13], in assay [14], in assay [15] and in [19] was inactive.

As for `CN(C)CCC(c1ccc(Cl)cc1)c1ccccn1` (stereo not given), the result in assay [1], in assay [2], in assay [3], in assay [5], in [6] and in [7] was inactive. For the same compound, the result in assay [8], in assay [9], in assay [10], in [11], in assay [12] and in assay [13] was inactive. Moreover, the result in assay [14], in assay [15], in [16], in assay [17], in assay [18] and in assay [19] was inactive. Further, the result in [20] was inactive. Also, the AC50 in [4] was 0.756 µM (active).

As for `CCCCCCCCCCCCCCCCCC[N+](C)(C)C`, the outcome in assay [1], in assay [6], in [15] and in [18] was inactive. Also, the AC50 in [2] was 1.23 µM (active); in assay [3], 2.52 µM (active); in [4], 1.42 µM (active); in assay [5] it was 2.69 µM (active); in assay [7], 7.3 µM (active); in assay [8], 8.51 µM (active). Further, the AC50 in assay [9] was 1.32 µM (active); in [10] it was 9.19 µM (active); in [11], 3.33 µM (active); in assay [12], 3.5 µM (active); in assay [13] it was 2.09 µM (active); in assay [14] it was 9.22 µM (active). Further, the AC50 in assay [16] is 3.27 µM (active); in assay [17], 6.31 µM (active); in assay [19], 2.81 µM (active); in [20] it was 8.41 µM (active).

As for `COC(=O)/C=C\C(=O)OC`, the outcome in [1], in assay [2], in [6], in assay [7], in assay [8] and in assay [9] was inactive. Further, the result in assay [10], in assay [12], in [13], in assay [14], in assay [15] and in [16] was inactive. The outcome in [17], in [18], in assay [19] and in assay [20] was inactive. Further, the AC50 in assay [3] was 10.7 µM (active); in [4], 17.7 µM (active); in assay [5] it was 20 µM (active); in [11], 5.11 µM (active).

With `CC(C)CC(=O)CC(C)CC(C)C` (stereo not given), the AC50 is 30.9 µM (active) in assay [1]; 32.6 µM (active) in assay [2]; 36 µM (active) in assay [3]; 39.2 µM (active) in assay [4]; 36.9 µM (active) in assay [5]; 37.4 µM (active) in assay [6]. The AC50 in assay [8] was 20 µM (active); in assay [9] it was 29.4 µM (active); in assay [11], 27.3 µM (active); in assay [12], 34 µM (active); in assay [13], 32 µM (active); in assay [14], 32.1 µM (active). Besides, the AC50 in assay [16] was 31.7 µM (active); in assay [17], 30.4 µM (active). Moreover, the outcome in [7], in assay [10], in [15], in assay [18], in assay [19] and in assay [20] was inactive.
